Pf growth 48h = P. falciparum growth inhibition at 48 hours (one generation); P. falciparum luciferase growth in erythrocytes, 48 h; actives 5.9% (n = 310,000); Potency, µM (titrated, usually from 28.7 µM), inactives show top-dose activity change, negative = inhibition, usual class: inhibitors; AID 504832; further: potency means the concentration at half of the fitted maximal effect; on the % scale 0 is the no-effect control and ±100 the full control effect
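Luciferase-expressing P. falciparum in infected erythrocytes (2% hematocrit, 0.1% parasitemia final) in RPMI 1640/0.5% Albumax were exposed to compound for 48 hours at 37 C, 5% CO2; growth read as luminescence.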
HCV inhibitor = inhibitors of hepatitis C virus infection; Potency, µM (top dose mostly 41.8 µM), without a hit: at the top dose activity change, negative = inhibition, actives largely listed as inhibitors; Huh7.5.1 HCVcc-Cre infection, luciferase reporter, 44 h; actives 3.4% (n = 340,000); further: potency means the concentration at half of the fitted maximal effect; on the % scale 0 is the no-effect control and ±100 the full control effect
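Whole-lifecycle infectious HCVcc-Cre system; cells 1,000/well, compound then virus (~0.5 moi) added 4 h after plating, 44 h culture. Luciferase read 15 sec following 15 min substrate incubation, room temp.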
HCMV inh = human cytomegalovirus inhibition; HFF cells, HCMV-luciferase reporter, 72 h; stronger effect = lower value; activity change, negative = inhibition, % at 57.5 µM; actives 4.5% (n = 410,000); AID 1259415; in the data active means activity change below about -60%; inconclusive means no clear call, values can overlap the other calls; inactive means above about -39%; further: on the % scale 0 is the no-effect control and ±100 the full control effect
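Steps: HFFs plated, 16 h 37C; compounds added; HCMV-luciferase added to MOI 1 PFU/cell; 72 h 37C; OneGlo reagent, 5 min room temperature; luminescence read, normalized to controls.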
Sm TGR inh = S. mansoni TGR enzyme inhibition | Q962Y6 | purified TGR, DTNB reduction, TNB absorbance 405 nm | Potency, µM (top dose mostly 114 µM), for the others: top-dose activity change, negative = inhibition, actives largely listed as inhibitors | actives 3% (n = 360,000); further: potency means the concentration at half of the fitted maximal effect; on the % scale 0 is the no-effect control and ±100 the full control effect; nearly all actives have a fitted effect of over 60% in size
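TGR 20 nM + NADPH 100 uM (dispensed conc.), cpd preinc 15 min RT; start with NADPH (500 uM addition) then DTNB (15 mM addition). Kinetic TNB absorbance, 405 nm filter. Four-parameter Hill fit across titration.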
Pf growth 96h = inhibits malaria parasite growth, 96 h; P. falciparum luciferase reporter growth, 96 h; Potency, µM (doses to about 28.7 µM), for inactives: top-dose activity change, negative = inhibition, hits mostly inhibitors; AID 504834; actives 6.9% (n = 320,000); further: potency means the concentration at half of the fitted maximal effect; on the % scale 0 is the no-effect control and ±100 the full control effect
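Parasite growth measured via integrated firefly luciferase reporter in P. falciparum. Infected erythrocytes at 2% hematocrit, 0.05% parasitemia final were treated 96 hours at 37 C under 5% CO2, and luminescence was read.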
SARS PLpro yeast = inhibitors of SARS-CoV papain-like protease in yeast; AID 485353; Potency, µM (top dose mostly 32.9 µM), without a hit: at the top dose activity, positive = growth rescue, most hits filed as activators; S. cerevisiae expressing SARS-CoV PLpro, growth rescue; actives 0.19% (n = 330,000); calls by dose curve; further: potency means the concentration at half of the fitted maximal effect; 0% is about no effect; nearly all actives have a fitted effect of over 55% in size
Starred values were filed as active, the others as inactive; i = inactive; ? = inconclusive; / = no result given; [ ] = another dose, or the depositor's remark. Compounds with a hit are over-represented: about 15% of the library has one in this group of screens. Unless noted, the call rests on the fitted dose curve; in most records, active means well fitted curve in the direction sought with a large enough effect; inconclusive means small, poorly fitted or top-dose-only effect, or another doubt; inactive means no such curve, though single readings can be large; an effect the other way counts as inactive or inconclusive.

SMILES	Pf growth 48h	HCV inhibitor	HCMV inh	Sm TGR inh	Pf growth 96h	SARS PLpro yeast
COc1ccc(N2CCC(CNC(=O)Nc3ccc(OC)cc3OC)C2)cc1 (stereo unspecified)	?	?	-80.1*	44.7µM*	-6.7%	-0.8%
C=C(C)c1ccccc1	16.1%	5.3%	-16.7	3.9%	39.8%	-1.2%
Cc1ccc(CNC(=O)C(=O)NCCCn2ccnc2)cc1	/	22.7%	-67.2*	/	/	/
CCOC(=O)c1csc(NC(=O)c2ccccc2)n1	/	?	77.1	0.3%	166.6%	2.2%
NC(=O)CCN1CC(c2cc(Cl)c(N)c(Cl)c2)=CC1=O	/	/	-20.4	/	/	/
CC(C)NCC(O)COc1ccc2c(c1)CCC2 (stereo unspecified)	-2.9%	-2.4%	-10.9	5.9%	16.7%	9.5%
COC(=O)c1cc(OC)c(OC)cc1NC(=O)c1ccc(C)o1	/	?	-19.5	3.4%	5.22µM*	20.1%
CS(=O)(=O)N1CCN(c2ccc(NC(=O)c3ccc([N+](=O)[O-])o3)cc2)CC1	82.9%	?	-101.1*	-26.6%	?	3.5%
Cc1ccc(NC(=O)Nc2cccc([N+](=O)[O-])c2)cc1F	11.8%	11.2µM*	-100.2*	-8.4%	?	-13.5%
Cc1cccc(N2CCN(C(=O)c3ccc4nc(-c5ccco5)c(-c5ccco5)nc4c3)CC2C)c1 (stereo unspecified)	?	10µM*	-36.4	?	?	-8.9%
CCc1ccc(-n2nc(C)c3c(C)cc(=O)n(CC(=O)Nc4ccccc4C(=O)OC)c32)cc1	/	/	9.2	1.6%	/	/
CCN(CC)C(=O)Cn1nc(-c2ccc(Cl)cc2)c2ccccc2c1=O	1.5%	-9.2%	?	-0.3%	-26.3%	2.5%
O=C(NNC(=O)c1ccccc1-n1cccc1)c1cccnc1	/	/	15.0	/	/	/
CCN(CC)C(=O)Cn1c(=O)n(-c2ccc(Cl)c(Cl)c2)c(=O)c2c(C)c(C(=O)N(CC)CC)sc21	/	/	12.5	13.3%	/	/
Cc1cccc(CC2S/C(=N/c3ccccn3)NC2=O)c1 (stereo unspecified)	?	9.6%	-64.6*	-4.1%	i	-30.9%
O=C1CCN(Cc2ccccc2)CCN1[C@H](COc1ccccc1)Cc1ccccc1	?	7.9%	-38.6	-24.2%	?	0.6%
O=[N+]([O-])c1cnccc1Nc1cccc(F)c1	-2.1%	?	-10.7	-13.6%	-10.2%	2.2%
COc1cc(C(=O)OCCCc2cc3ccccc3c(=O)o2)cc(OC)c1OC	12.1%	5.1%	1.5	-6.6%	?	-27.3%
O=C(CSc1ccc(Cl)cc1)Nc1cccc(-c2nnc(-c3ccco3)o2)c1	59.4%	18.6%	5.8	5.8%	-18.0%	-13.8%
CC(C)(C)OC(=O)NCC(=O)Oc1cc2oc(=O)cc(-c3ccccc3)c2cc1Cl	6.4%	26.5%	-76.2*	?	22.2%	?
CCC(C)NS(=O)(=O)c1ccc(S(=O)(=O)N2CCCC3(CCCCC3)C2)cc1 (stereo unspecified)	?	10µM*	-35.2	-16.3%	/	-1.0%
COc1cc(-c2coc3c(C(=O)NCc4ccc(OC)c(OC)c4)cccc23)ccc1O	/	/	-73.1*	/	/	/
CCCC1CCc2c(sc(NC(=O)OCC)c2C#N)C1 (stereo unspecified)	-26.6%	-25.7%	29.0	-26.8%	11.7µM*	-11.8%
Cc1ccn(-c2cc(O)c(-n3ccc(C)n3)cc2O)n1	41.3%	28.1%	15.7	-27.2%	1.0%	-5.8%
CCN(CC)S(=O)(=O)c1ccc(OC)c(NC(=O)c2ccc(N3CCCC3=O)cc2)c1	?	-10.2%	-17.1	-2.8%	9.28µM*	-3.0%
COc1ccc(CNC(=O)C2CCN(S(=O)(=O)c3cccc(C(F)(F)F)c3)CC2)cc1	-13.6%	-27.6%	-21.4	-6.0%	?	-3.2%
Cc1ccc(-n2nc(C)c(C(=O)NCCCN3CCN(c4ccc(F)cc4)CC3)c2-n2cccc2)cc1	/	/	-70.1*	-13.0%	/	/

Source: PubChem (National Center for Advancing Translational Sciences (NCATS))
